# Data: PubChem BioAssay (EPA / NIEHS)
# Records with an inconclusive call do not appear. Calls of active or inactive are those of the source. The calls were made as follows, unless noted: active = hit-call score of the fitted dose curve at least 0.9, where 1 is the maximum; inconclusive = response in the unintended direction; inactive = score below 0.9.
# Experiments:
# [1] = tested on: Thyroperoxidase (TPO), gene 54314; test: CCTE_Simmons_AUR_rTPO: CCTE's Amplex UltraRed Assay for Thyroperoxidase (TPO) Inhibition, Simmons Lab (AID 2283662);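 as to AC50: potency for loss of signal meaning inhibition of peroxidase activity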
# Outline: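 Rat thyroid microsomes (5 ug protein) were incubated with test compound (8 concentrations, 5 nM–87.5 uM final, 0.5% DMSO), 25 uM Amplex UltraRed and 300 uM H2O2 in 200 mM phosphate buffer for 30 min at 37C in the dark; fluorescence read at 544/590 nm.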
# [2] = CCTE_Simmons_CellTiterGLO_HEK293T: Viability Assessment in CCTE's Assays for Thyroperoxidase (TPO) Inhibition, Simmons Lab (AID 2283665);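 as to AC50: cells exposed to compound for 24 h before readout; actives reduce ATP signal below DMSO vehicle meaning cytotoxicity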
# Outline: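 HEK293T cells in DMEM with 1% FBS, dosed 24 h at 37C with 8 concentrations, 5 nM–87.5 uM final, 0.5% DMSO. ATP measured by CellTiter Glo luminescence; loss of signal vs DMSO, three biological replicates.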
# [3] = Tanguay_ZF_120hpf_TR_legacy: (Legacy) Oregon State University Tanguay Lab 120 Hour Post-fertilization zebrafish Assay for Touch Response (AID 2283667)
# Outline: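 Tropical 5D wild-type zebrafish embryos statically exposed to 120 hpf at 28°C, sealed and dark-covered, 0.64% DMSO final; touch response scored as present/absent by brightfield microscopy at 120 hpf. Trimethyltin chloride 5 uM positive control; dead embryos not scored.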
# [4] = CEETOX_H295R_MTT_cell_viability: Viability Assessment in the CeeTox HT-H295R MTT Assay (AID 2283718; active = hit-call score of the fitted dose curve at least 0.9, where 1 is the maximum; inactive = score below 0.9)
# Outline: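 Human H295R adrenal cells, prestimulated 48 h with 10 uM forskolin, were exposed 48 h to chemicals in 0.1% DMSO. Viability was measured in the same wells by MTT (0.5 mg/ml, 4 h, 37 C), absorbance 570/650 nm, as percent of controls.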
# [5] = CCTE_Padilla_ZF_144hpf_TERATOSCORE: (Legacy) CCTE's 144 Hour Post-fertilization zebrafish Assay Teratoscore, Padilla Lab (AID 2283679; active = hit-call score of the fitted dose curve at least 0.9, where 1 is the maximum; inactive = score below 0.9;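 as to AC50: zebrafish embryos with chorions exposed by immersion from 6-8 hpf to 5 dpf with daily renewal; teratogenicity score from eye scoring of death hatching and malformations at 144 hpf; higher score means more developmental defects relative to DMSO baseline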)
# Outline: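 Larvae scored by eye at 144 hpf for death, hatching and malformations after a day in clean Hanks'. Before that, daily-renewed exposure at 80 uM (0.4% DMSO, 26C) from roughly 6-8 hpf through 5 dpf, 4 embryos per chemical.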
# [6] = STM_H9_OrnithineISnorm_perc: Stemina devTOX quickPredict H9 human embryonic stem cell (hESC)-based Assay for Ornithine (ORN) Metabolite Biomarker, Normalized (AID 2283712; active = hit-call score of the fitted dose curve at least 0.9, where 1 is the maximum; inactive = score below 0.9;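 also: ornithine released into spent medium during last day measured by mass spectrometry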)
# Outline: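 Undifferentiated H9 hESCs exposed 72 h with daily media and compound renewal; final 24-h conditioned medium analysed by UPLC-HRMS. Ornithine peak area normalised to spiked C13 standard and to median 0.1% DMSO control; viability by CellTiter-Fluor.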
# [7] = STM_H9_CystineISnorm_perc: Stemina devTOX quickPredict H9 human embryonic stem cell (hESC)-based Assay for Cystine (CYSS) Metabolite Biomarker, Normalized (AID 2283713; active = hit-call score of the fitted dose curve at least 0.9, where 1 is the maximum; inactive = score below 0.9)
# Outline: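 Undifferentiated H9 hESCs exposed 72 h, compound and media replaced every 24 h; final 24-h media analysed by UPLC-HRMS. Cystine normalized to C13 spike-in standard and median 0.1% DMSO control.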
# [8] = STM_H9_OrnCyssISnorm_ratio: Stemina devTOX quickPredict H9 human embryonic stem cell (hESC)-based Assay for Ornithine (ORN):Cystine (CYSS) Ratio (AID 2283714)
# Outline: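 Undifferentiated H9 hESCs exposed 72 h, media and compound replaced every 24 h; final 24-h conditioned media deproteinized and analysed by UPLC-HRMS against C13 spike-ins. Value is the internal-standard-normalized ORN/CYSS ratio versus 0.1% DMSO.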
# [9] = Tanguay_ZF_120hpf_ActivityScore_legacy: (Legacy) Oregon State University Tanguay Lab 120 Hour Post-fertilization zebrafish Assay Score for Activity (AID 2283742)
# Outline: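 Dechorionated Tropical 5D embryos, one per well from 6 hpf, statically exposed to 120 hpf at 28 °C in 0.64% DMSO. Mortality and malformations scored binary by brightfield microscopy; activity score combines 18 endpoints, fitted positively versus DMSO.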
# [10] = tested on: Thyroperoxidase (TPO), gene 445522; test: CCTE_Simmons_GUA_TPO: CCTE's Guaiacol Assay for Thyroperoxidase (TPO) Inhibition, Simmons Lab (AID 2283750)
# Outline: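 Porcine thyroid microsomes (25 ug) in 200mM potassium phosphate, preincubated 30 s at 37C with compound (8 concentrations, 5 nM–87.5 uM) and 35mM guaiacol; 1mM H2O2 starts reaction. Absorbance change at 450nm over first 80 s; loss of signal versus DMSO, three replicates.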
# [11] = read-out: solute carrier (SLC10A1), SLC10A1 (gene 6554); test: LTEA_HepaRG_SLC10A1: Life Technologies and Expression Analysis (LTEA) Assay for solute carrier (SLC10A1) using HepaRG (AID 2283657; active = hit-call score of the fitted dose curve at least 0.9, where 1 is the maximum; inactive = score below 0.9); details: mRNA level, 48 h; actives raise or lower the signal
# Outline: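 HepaRG cells (single lot) exposed 48 h in serum-free induction medium, 8-point half-log series from 100 uM top in 0.5% DMSO, duplicate. SLC10A1 mRNA by qRT-PCR normalised to ACTB, GAPDH, POLR2A; bidirectional fit versus DMSO.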
# [12] = read-out: matrix metalloproteinase-1 (MMP1), MMP1 (gene 4312); test: LTEA_HepaRG_MMP1: Life Technologies and Expression Analysis (LTEA) Assay for matrix metalloproteinase-1 (MMP1) using HepaRG (AID 2283658; active = hit-call score of the fitted dose curve at least 0.9, where 1 is the maximum; inactive = score below 0.9); details: mRNA level, 48 h; actives raise or lower the signal
# Outline: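 MMP1 transcript read by TaqMan qRT-PCR (Fluidigm array) after 48 h chemical exposure of HepaRG cells in serum-free induction medium. Eight-point half-log series, top 100 uM, 0.5% DMSO vehicle. Bidirectional curve fit against DMSO baseline.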
# [13] = read-out: Cytochrome P450 (CYP24A1_1), CYP24A1 (gene 1591); test: LTEA_HepaRG_CYP24A1_1: Life Technologies and Expression Analysis (LTEA) Assay for Cytochrome P450 (CYP24A1_1) using HepaRG (AID 2283671; active = hit-call score of the fitted dose curve at least 0.9, where 1 is the maximum; inactive = score below 0.9); details: mRNA level, 48 h; actives raise or lower the signal
# Outline: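 Differentiated human HepaRG cells in serum-free induction medium, exposed 48 h in duplicate to eight half-log concentrations from 100 uM top, 0.5% DMSO. Transcript measured by TaqMan qRT-PCR, normalised to ACTB, GAPDH, POLR2A; bidirectional fitting versus DMSO.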
# [14] = ArunA_Migration_hNP: ArunA Biomedical's Oris Neuroprogenitor (hNP) Cell Migration Assay (AID 2283754)
# Outline: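 Human H9-derived hNP1 neuroprogenitors on Matrigel with LIF/bFGF, plated around seeding stoppers for 16 h at 37C; stoppers removed at start of 72 h chemical exposure. Calcein-AM staining, fluorescence 494/517 nm in detection zone; loss-of-signal vs DMSO; cytochalasin D control.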
# [15] = ArunA_Migration_hNC: ArunA Biomedical's Oris Neural Crest (hNC) Cell Migration Assay (AID 2283755)
# Outline: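 Human H9-derived neural crest stem cells, 60,000/well on Matrigel, 16 h at 37C, then 72 h chemical exposure after seeding-stopper removal. Migration into detection zone read as calcein-AM fluorescence (ex494/em517), relative to DMSO.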
# [16] = ArunA_NOG_NucleusCount: ArunA Biomedical's Neurite Outgrowth (NOG) Assay for Nucleus Count (AID 2283756)
# Outline: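 Human H9-derived differentiated neurons were exposed for 48 h right after seeding. Hoechst-stained nuclei gated by size and intensity were counted by automated high-content imaging as viable neurons. Loss of signal vs DMSO.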
# [17] = ArunA_NOG_NeuriteLength: ArunA Biomedical's Neurite Outgrowth (NOG) Assay for Neurite Length (AID 2283757)
# Outline: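 Differentiated human H9-derived neurons were exposed for 48 h from seeding, then stained with Hoechst and βIII-tubulin. Automated high-content imaging gave total neurite length per valid neuron, counting processes >10 um. Loss of signal was scored versus DMSO.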
# [18] = ArunA_NOG_NeuritesPerNeuron: ArunA Biomedical's Neurite Outgrowth (NOG) Assay for Neurites Per Neuron (AID 2283758)
# Outline: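 Differentiated human H9-derived neurons exposed to chemicals for 48 h from seeding, then stained with Hoechst and βIII-tubulin/DyLight 488. Automated imaging counted neurites (processes >10 um) per valid neuron; loss of signal versus DMSO scored.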
smiles,measurement,setting,value
CCn1nc(C)c2c1C(=O)NCC(c1ccc(O)cc1)=N2,AC50,[1],11.9 µM (active)
same,outcome,[2],inactive
same,outcome,[3],inactive
same,outcome,[4],inactive
O=C1CN(N=Cc2ccc([N+](=O)[O-])o2)C(=O)N1,outcome,[3],inactive
same,outcome,[5],inactive
same,AC50,[6],7.42 µM (active)
same,AC50,[7],5.91 µM (active)
same,AC50,[8],6.21 µM (active)
CCCCOC(=O)c1ccccc1,outcome,[3],inactive
same,AC50,[5],59.1 µM (active)
COc1cc(C(C)C)c2c(c1)S(=O)(=O)N(COc1cc(=O)n3cccc(OCCN4CCCCC4)c3n1)C2=O,outcome,[3],inactive
same,AC50,[5],15.5 µM (active)
C[C@@H](Oc1ccc(CNC(=O)c2cccnc2Oc2ccc3c(c2)OCO3)c(F)c1)C(=O)O,AC50,[1],22.2 µM (active)
same,outcome,[2],inactive
same,outcome,[3],inactive
same,outcome,[5],inactive
same,outcome,[4],inactive
same,outcome,[9],inactive
same,outcome,[10],inactive
C=CCc1cc(S(=O)(=O)c2ccc(O)c(CC=C)c2)ccc1O,AC50,[1],14.6 µM (active)
same,AC50,[2],79.5 µM (active)
same,outcome,[3],inactive
same,AC50,[5],60 µM (active)
same,outcome,[4],inactive
CC1(C)C(=O)N(Cl)C(=O)N1Cl,outcome,[3],inactive
CCc1cccc(CC)c1N,outcome,[3],inactive
OC[C@H]1O[C@@H]2O[C@H]3[C@H](O)[C@@H](O)[C@@H](O[C@H]4[C@H](O)[C@@H](O)[C@@H](O[C@H]5[C@H](O)[C@@H](O)[C@@H](O[C@H]6[C@H](O)[C@@H](O)[C@@H](O[C@H]7[C@H](O)[C@@H](O)[C@@H](O[C@H]1[C@H](O)[C@H]2O)O[C@@H]7CO)O[C@@H]6CO)O[C@@H]5CO)O[C@@H]4CO)O[C@@H]3CO,outcome,[3],inactive
CCOC(N)=O,outcome,[3],inactive
c1ccc2cc3ccccc3cc2c1,AC50,[11],10.4 µM (active)
same,outcome,[12],inactive
same,AC50,[1],10.6 µM (active)
same,outcome,[2],inactive
same,outcome,[3],inactive
same,outcome,[13],inactive
same,outcome,[4],inactive
same,outcome,[9],inactive
CCCCCCCCCCCCCCCCOS(=O)(=O)O,outcome,[1],inactive
same,AC50,[2],26.7 µM (active)
same,outcome,[3],inactive
same,AC50,[5],7.7 µM (active)
COS(C)(=O)=O,AC50,[1],49.7 µM (active)
same,outcome,[2],inactive
same,outcome,[3],inactive
same,AC50,[6],71.4 µM (active)
same,AC50,[7],62.6 µM (active)
same,AC50,[8],65.5 µM (active)
CCc1ccc(O)c(C(C)(C)C)c1,AC50,[1],13 µM (active)
same,AC50,[2],12.6 µM (active)
same,outcome,[3],inactive
same,AC50,[5],25.1 µM (active)
Cn1cc[nH]c1=S,AC50,[1],0.0542 µM (active)
same,outcome,[2],inactive
same,outcome,[5],inactive
same,outcome,[6],inactive
same,AC50,[7],37.7 µM (active)
same,outcome,[14],inactive
same,outcome,[15],inactive
same,AC50,[16],5.5 µM (active)
same,AC50,[17],6.43 µM (active)
same,AC50,[18],5.75 µM (active)
